Test results from PubChem BioAssay AID720504 (National Center for Advancing Translational Sciences (NCATS), 2013).
The campaign covered roughly 360,000 compounds. About 10,000 (2.8%) were called active. Roughly 4% stayed inconclusive and do not appear here. Calls come from the whole dose curve; as a rule, active = well fitted inhibition curve with a large enough effect; inconclusive = small, poorly fitted or top-dose-only effect; inactive = flat fitted curve, though single readings scatter. This excerpt belongs to a sample that is enriched for actives. Some structures have more than one record in an assay (separate samples or runs), and their calls can disagree.

The compounds below were run against Serine/threonine-protein kinase PLK1 (Homo sapiens) (UniProt P53350) (assay: qHTS for Inhibitors of PLK1-PDB (polo-like kinase 1 - polo-box domain): Primary Screen). Conditions: Plk1 PBD binding of FITC phosphopeptide, fluorescence polarization.
From the text: The polo-like kinase 1 (Plk1) is a member of a conserved subfamily of serine / threonine protein kinases that plays a pivotal roles in cell proliferation. It has a C-terminal non-catalytic region called the polo-box domain (PBD) that plays a crucial role in the subcellular localization of the Plk1. […] Furthermore, depletion of the overexpressed Plk1 by RNAi efficiently induces apoptotic cell death in cancer and reduces tumor growth in mouse xenograft models. Thus, targeting Plk1 is an appealing strategy for anti-cancer therapy. Therefore, this project aimed to screen the Molecular Libraries Small Molecule Repository (MLSMR) using a novel approach to find inhibitors that target the Plk1 PBD instead of the conventional N-terminal catalytic domain. This project employed a fluorescence polarization (FP) assay using a FITC-conjugated phospho-9-mer (p-9-mer) peptide and purified human Plk1 PBD protein. The identified small molecule inhibitors of Plk1 PBD can then further be developed into useful tools for biomedical and clinical research that complements or replaces current relevant disease therapy. NIH Chemical Genomics Center [NCGC] NIH Molecular Libraries Probe Centers Network [MLPCN] MLPCN Grant: MH100728 Assay Submitter (PI): Kyung Lee, NCI
Four microliter of 25 nM FITC-p-9-mer + 60 nM Plk1 PBD in buffer solution (final concentrations 25 nM and 60 nM respectively) or 4 uL of 25 nM FITC-p-9-mer (final concentration 25 nM) in buffer will be dispensed into a 1,536 Greiner medium-binding black solid plate. Small molecules at final concentrations of 18 nM to 57 uM and positive control phospho-9-mer (sequence: Ac-PPLHSpTAI-NH2) at final concentrations 26 nM to 57 uM and phospho-13-mer (sequence: Ac-[…]pTAI-NH2) at final concentrations of 1 nM to 2.3 uM will be pin-transferred (23 nL) to the plate via a Kalypsys pin-tool robotics equipped with a 1,536-pin array. The reaction plate will be centrifuged for 1 min at 1000 rpm and incubated at room temperature for 10 min. The FITC fluorescence signals will be read using the PerkinElmer ViewLux plate reader at 480 / 20 nm excitation and 540 / 20 nm S and P polarization emission wavelengths. Reagent bottles will be kept submerged into 4 °C recirculating chiller bath and all liquid lines will be covered with aluminum foil to minimize degradation. Library plates will be screened starting from the lowest to the highest concentrations to minimize compound carryover. Vehicle only plates, with DMSO being pin-transferred instead of compound solutions, will be included regularly throughout the screen to record any systematic shifts in assay signal.
% is set by controls: 0 for no effect and ±100 for the full control effect; potency is the fitted concentration of half-maximal effect.
Note: nearly all actives have a fitted effect of over 65% in size.
Throughout, for max response, negative = inhibition: series mostly up to about 57 µM.

Sequence of Serine/threonine-protein kinase PLK1 (Homo sapiens) (P53350 whole entry, looked up, the tested form may be a part): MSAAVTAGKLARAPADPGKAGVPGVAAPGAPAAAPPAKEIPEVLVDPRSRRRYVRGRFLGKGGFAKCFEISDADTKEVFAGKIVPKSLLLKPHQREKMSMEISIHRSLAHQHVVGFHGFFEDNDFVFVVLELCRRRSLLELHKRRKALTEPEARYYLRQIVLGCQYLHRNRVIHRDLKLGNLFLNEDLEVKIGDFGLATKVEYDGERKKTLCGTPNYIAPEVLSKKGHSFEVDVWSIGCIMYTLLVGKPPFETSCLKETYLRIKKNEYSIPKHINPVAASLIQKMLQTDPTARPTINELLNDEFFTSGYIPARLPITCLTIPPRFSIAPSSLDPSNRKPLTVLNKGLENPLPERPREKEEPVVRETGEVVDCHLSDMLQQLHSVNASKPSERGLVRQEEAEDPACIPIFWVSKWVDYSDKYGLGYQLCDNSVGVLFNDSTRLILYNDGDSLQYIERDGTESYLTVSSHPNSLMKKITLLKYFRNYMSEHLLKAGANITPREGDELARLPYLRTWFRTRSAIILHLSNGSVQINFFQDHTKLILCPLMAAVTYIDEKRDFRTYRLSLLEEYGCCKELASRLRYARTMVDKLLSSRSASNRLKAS

| SMILES | max response, negative = inhibition | Potency |
| --- | --- | --- |
| OCCN1CCN(C(=S)c2ccc(-c3ccccc3)cc2)CC1 |  | 4.74 µM (active) |
| Cc1no[n+]([O-])c1COc1ccccc1/C=C1\NC(=S)NC1=O | -11.5% (inactive) |  |
| CNc1cncc(-c2cccc(C(=O)N3CCOCC3)c2)n1 | -3.85% (inactive) |  |
| CCOc1ccc(NS(=O)(=O)c2ccc(C)c(C(N)=O)c2)cc1 | 1.44% (inactive) |  |
| CCn1c(COc2ccc(OC)cc2)nnc1SCC(=O)Nc1cc(OC)ccc1OC | -3.02% (inactive) |  |
| OCC[C@H]1C[C@@H](O)[C@H](O)[C@@]2(OCCc3ccccc32)O1 |  | 21.2 µM (active) |
| CCc1nc2ccc(C(=O)N(C)Cc3ccco3)cn2c1N(C)C(=O)Cc1ccccc1 | -2.7% (inactive) |  |
| CC(C)NC(=O)N1Cc2cc(C(=O)NCC(F)(F)F)nc(-c3cccc(-c4cc5ccccc5o4)c3)c2[C@@H]1CCO | -2.2% (inactive) |  |
| COc1ccc(C2C3=C(CCCC3=O)N(CC(=O)O)C3=C2C(=O)CCC3)cc1 | -11.9% (inactive) |  |
| CC(C)(C)NC(=O)C(CCc1ccccc1)n1c(=O)c(-c2ccccc2)nc2ccccc21 (stereo not drawn) | -22.7% (inactive) |  |
| CCCOc1ccc(F)cc1-c1cc(C(=O)NCc2ccc(F)cc2)[nH]n1 | -11.9% (inactive) |  |
| COc1ccc(S(=O)(=O)N[C@@H]2C=C[C@@H](CC(=O)N3CCc4ccccc4C3)O[C@@H]2CO)cc1 | -0.456% (inactive) |  |
| CC(Sc1nnnn1C)C(=O)NC(=O)NC1CCCCC1 (stereo not drawn) | -1.5% (inactive) |  |
| c1ccc(-c2cc(N3CCCCC3)c3ccccc3n2)cc1 | -13.3% (inactive) |  |
| Cc1ccccc1NC(=O)CCOc1ccccc1 | -11.8% (inactive) |  |
| CC(=O)Nc1ccc(S(=O)(=O)Nc2ccc(N3CCCCC3)cc2)cc1 | -2.92% (inactive) |  |
| C=Cc1ccc(C(=O)N2CCCC(CCC(=O)N3CCN(c4ccccn4)CC3)C2)cc1 (stereo not drawn) |  | 21.2 µM (active) |
| C=CCOc1ccc(/C=C2\SC(=S)N(CCC(=O)O)C2=O)cc1 |  | 26.7 µM (active) |
| CNC(=O)c1ccc(CN(C)C(=O)c2cc(C3CC3)nc3c2cnn3C(C)C)cc1 | -13.7% (inactive) |  |
| OC[C@H]1O[C@@H](c2nc(-c3nc(-c4ccc(F)cc4)no3)cs2)[C@H](O)[C@@H](O)[C@H]1O | -9.06% (inactive) |  |
| Cc1cc(N2C(=O)C(=O)/C(=C(/O)c3ccccc3)C2c2cccc(Br)c2)no1 (stereo not drawn) | -15% (inactive) |  |
| Cc1ccc(C(NC(=O)C2CCN(CCOc3ccc(Cl)cc3Cl)CC2)c2ccccn2)cc1 (stereo not drawn) | -11.3% (inactive) |  |

| SMILES | max response, negative = inhibition | Potency |
| --- | --- | --- |
| Cc1nc2c(OCC(=O)C(C)(C)C)cccn2c1N(C)Cc1cccs1 | -10% (inactive) |  |
| CC(C)NC(=O)C1(C)CCCCN1Cc1cccc(C(F)(F)F)c1 (stereo not drawn) | -6.04% (inactive) |  |
| C[C@H]1CN([C@@H](C)CO)C(=O)CCCn2cc(nn2)CO[C@@H]1CN(C)S(=O)(=O)c1cccs1 | -15.8% (inactive) |  |
| CSCCC(NC(=O)COc1ccccc1)C(=O)N1CCN(c2cccc(C(F)(F)F)c2)CC1 (stereo not drawn) | 10.8% (inactive) |  |
| Cc1cccc(N2C(=O)CC(SC(N)=Nc3ccccc3)C2=O)c1 (stereo not drawn) |  | 23.8 µM (active) |
| Cc1nn2c(c1-c1ccccc1)N=C(c1ccco1)CC2c1ccccc1 (stereo not drawn) | 2.38% (inactive) | 42.3 µM (active) |
| O=C(CC[C@H]1O[C@@H](n2ccc(=O)[nH]c2=O)[C@H](O)[C@@H]1O)N[C@H](Cc1ccccc1)C(=O)NCCCN1CCCC1=O | -13.5% (inactive) |  |
| NC(=O)c1c(NC(=O)CSc2nnc(-c3ccco3)n2N)sc2c1CCCC2 |  | 15 µM (active) |
| O=S(=O)(Nc1ccc2nc(N3CCOCC3)sc2c1)c1ccccc1 | -10.1% (inactive) |  |
| CCc1nc2ccc(C(=O)NCc3ccc(OC)cc3)cn2c1N(CC)Cc1cccc(Br)c1 | -13.2% (inactive) |  |
| COc1ccc(CNC(=O)C(C)NCc2ccccc2Cl)cc1 (stereo not drawn) | 5.25% (inactive) |  |
| CC(C)(C)OC(=O)N1CCN(C(=O)c2[nH]c(C(F)(F)F)nc2-c2ccccc2)CC1 | 1.58% (inactive) |  |
| CC(=O)c1ccc(N2Cc3ccccc3C2)cc1 | -10.7% (inactive) |  |
| CC1(Oc2ccc(Cl)cc2)CCN(Cc2csc3ccccc23)C1 (stereo not drawn) | -4.39% (inactive) |  |
| CCn1c(=S)[nH]c2sc3c(c2c1=O)CCCCC3 |  | 23.8 µM (active) |
| Cc1cc(/C=C2/NC(=O)NC2=O)c(C)n1-c1cccnc1 | 2.71% (inactive) |  |
| CCN(CC)CCn1c2c(c(SCC(=O)Nc3nc4ccccc4s3)nc1=O)CCCC2 | -2.27% (inactive) |  |
| O=C(c1ccco1)N1CCN(C(=O)C2CC(c3ccc(F)cc3)=NO2)CC1 (stereo not drawn) |  | 26.7 µM (active) |
| COc1ccc(S(=O)(=O)N2CCCCC2)cc1C(=O)NC1CCS(=O)(=O)C1 (stereo not drawn) | 5.08% (inactive) |  |
| Cc1cccc(N2C(=O)SC(SC(=Nc3ccccc3)Nc3ccccc3)C2=O)c1 (stereo not drawn) |  | 15 µM (active) |
| COc1cc(CNc2ncnc3c2ncn3[C@H]2CN(Cc3cccs3)C[C@@H](CO)O2)cc(OC)c1OC | -6.55% (inactive) |  |
| O=C(COC(=O)c1ccc(O)cc1)Nc1nccs1 | -1.48% (inactive) |  |

| SMILES | max response, negative = inhibition | Potency |
| --- | --- | --- |
| Cc1ccccc1S(=O)(=O)Cc1ccc(C(=O)NCCN2CCCCC2C)o1 (stereo not drawn) | 1.66% (inactive) |  |
| CCOc1cc(/C=N/NC(=O)c2c(C)nc3ccc(Cl)cn23)ccc1O | -0.787% (inactive) |  |
| O=C(Cn1c[n+](CC(=O)c2ccc([N+](=O)[O-])cc2)cn1)c1ccc([N+](=O)[O-])cc1 | -8% (inactive) |  |
| CCOC(=O)Cc1csc(NC(=O)CSc2ccc(Br)cc2)n1 | -1.13% (inactive) |  |
| O=C(Nc1ccc(N2CCOCC2)cc1)c1ccc(-c2ccccc2[N+](=O)[O-])o1 | -4.38% (inactive) |  |
| COCOCCn1cc(CN2CCS(=O)(=O)N(Cc3ccc(-c4ccc(OC)cc4)cc3)C(CC(C)C)C2=O)nn1 (stereo not drawn) | -17% (inactive) |  |
| CC(Sc1nnc2c(n1)C1CCC2(C)C1(C)C)C(=O)Nc1ccccc1 (stereo not drawn) | 1.59% (inactive) |  |
| Cc1ccnc(NS(=O)(=O)c2ccc(NC(=O)c3ccc(S(=O)(=O)N4CCOCC4)cc3)cc2)n1 | -5.87% (inactive) |  |
| COC(=O)c1nc(NC(=O)c2ccc(C(C)(C)C)cc2)n[nH]1 |  | 3.77 µM (active) |
| Cc1cc(C)nc(N(C#N)CC(=O)Nc2ccccc2)n1 | -10.2% (inactive) |  |
| COc1cccc(NC(=O)CN2CCN(CC(=O)Nc3ccccc3Cl)CC2)c1 | -1.84% (inactive) |  |
| COc1ccccc1CNC(=O)c1ccc(CS(=O)(=O)c2ccccc2)o1 | -4.65% (inactive) |  |
| CC1(C(=O)NS(=O)(=O)C2CC2)CCCN(C(=O)CSc2ccccc2)C1 (stereo not drawn) | -7.19% (inactive) |  |
| CC1(C(=O)NCc2ccc3c(c2)OCO3)CCN1CCc1ccccc1 (stereo not drawn) | 2.52% (inactive) |  |
| CC(C)C1Cc2[nH][nH]c(=O)c2C(c2ccc(Cl)cc2)O1 (stereo not drawn) | -26.3% (inactive) |  |
| C=CCOc1cccc(C2C(C(=O)c3ccc(C)o3)=C(O)C(=O)N2CCN2CCOCC2)c1 (stereo not drawn) | -19.4% (inactive) |  |
| Cc1ccc(-n2c(SCC(=O)Nc3ccc4c(c3)OCO4)nnc2-c2ccccn2)cc1 | -3.49% (inactive) |  |
| Cc1ccc(C(=O)OCC(=O)NCc2ccc3c(c2)OCO3)s1 | -7.48% (inactive) |  |
| NC(=O)CSc1nnc(-c2cccc(S(=O)(=O)N3CCOCC3)c2)o1 | -12.4% (inactive) |  |
| C=CCn1c(=O)c(C(=O)Nc2ncccc2O)c(O)c2ccccc21 | -22.1% (inactive) |  |
| COc1ccc(C)cc1NC(=S)N1CCOCC1 | -2.89% (inactive) |  |
| O=[N+]([O-])c1c(NCCO)cc(Sc2nc3ccccc3s2)c2nonc12 |  | 1.68 µM (active) |

| SMILES | max response, negative = inhibition | Potency |
| --- | --- | --- |
| O=C(COc1ccccc1)Nc1ccc(F)cc1 | -17.9% (inactive) |  |
| O=C(O)c1ccccc1N=N/C(=N/Nc1cc(S(=O)(=O)O)ccc1O)c1ccccc1 |  | 16.8 µM (active) |
| Cc1noc(C)c1C(=O)N1CCC1(C)C(=O)NS(=O)(=O)c1ccc(C#N)cc1 (stereo not drawn) | -3.77% (inactive) |  |
| CCOC(=O)C1(C)CCCN(C(=O)c2ccc(N(C)C)cc2)C1 (stereo not drawn) | -5.89% (inactive) |  |
| C#CC(CCN1CCCCC1)(OC)c1ccccc1 (stereo not drawn) | -7.33% (inactive) |  |
| O=C(CC[C@H]1O[C@@H](n2ccc(=O)[nH]c2=O)[C@H](O)[C@@H]1O)N[C@H](Cc1ccccc1)C(=O)NCc1ccco1 | -11.9% (inactive) |  |
| CCC(C)(C)NC(=O)C(c1ccc(OC)cc1)N(C(=O)CCC(=O)Nc1cc(C)on1)c1ccc(OC)cc1OC (stereo not drawn) | -9.49% (inactive) |  |
| FC(F)(F)c1ccccc1Cc1c(-c2ccccc2)nc2c3ccccc3ccn12 | 5.06% (inactive) |  |
| O=C(Oc1cccc(C(=S)N2CCOCC2)c1)c1cccc(Cl)c1 | -12.2% (inactive) |  |
| CCn1c(CC(=O)Nc2ccc(C)cc2)nnc1SCC(=O)Nc1nc(C)cs1 |  | 26.7 µM (active) |
| COc1cc(NC(=S)N2CCCC(C)C2)c(OC)cc1Cl (stereo not drawn) |  | 18.9 µM (active) |
| CC(C)(O)C#Cc1ccc(CNC[C@H]2O[C@@H](n3cnc4c(=O)[nH]c(N)nc43)[C@H](O)[C@@H]2O)s1 | 0.0305% (inactive) |  |
| COc1ccc(NS(=O)(=O)c2ccc3oc(SCC(N)=O)nc3c2)cc1 | -0.392% (inactive) |  |
| COc1ccc2[nH]c(=S)cc(C)c2c1 |  | 4.74 µM (active) |
| Nc1ccc(C(=O)Nc2ccccc2N)cc1 | -11.6% (inactive) |  |
| O=C(Cn1cnc2c(OCc3ccccc3)ncnc21)NCCCn1ccnc1 | -12.9% (inactive) |  |
| C[C@@H]1CN([C@@H](C)CO)C(=O)CCCn2nncc2CO[C@@H]1CN(C)S(=O)(=O)c1ccc(-c2ccccc2)cc1 | -14.2% (inactive) |  |
| COc1cc2c(=O)n(C)c3ccccc3c2cc1OC | -8.91% (inactive) |  |
| Cc1nc(-c2ccccc2)sc1C(=O)/C=C/N(C)C |  | 29.9 µM (active) |
| COc1cccc(CNC(=O)CN(C)S(=O)(=O)c2ccc3c(c2)c(=O)n(C)c(=O)n3C)c1 | -6.18% (inactive) |  |
| CCCc1c(-c2ccccc2F)ncn1Cc1ccccc1OC | -1.08% (inactive) |  |
